This passage reports activity change, negative = inhibition results from PubChem BioAssay AID1745853 (National Center for Advancing Translational Sciences (NCATS), 2022).

The structures appear in SMILES notation. Several values for one entry are separate records, joined by “and”; a condition that tells them apart may be missing. Equal values may be shown once. About 970 (3.9%) of roughly 25,000 compounds were called active. Not shown: some 8% with an inconclusive outcome. The rule behind the calls is not given here. For the sample, actives were picked, then their nearest neighbours and some compounds at random.

What all share (assay): Primary Screen for Target Class Profiling of Small Molecule Inhibitors of Methyltransferases
Assay [1] has as its target Catechol O-methyltransferase (Homo sapiens) (UniProt P21964). The conditions noted are these: purified enzyme, MTase-Glo SAH luminescence; activity change, negative = inhibition: at 40 µM, stronger effect = lower value; outcome: 40 uM. From the text:
(§1) PI: Matthew D. Hall Ph.D. and Quinlin M. Hanson Ph.D.
(§2) National Center for Advancing Translational Sciences (NCATS)
(§3) National Institute of Health (NIH), Rockville, MD
(§4) Target class profiling (TCP) is a chemical biology approach amenable to investigating understudied biological targets. TCP is achieved by developing a generalizable assay platform and applying it to screen a curated set of compound libraries against representative members of a target class. Small molecule methyltransferases (SMMTase) are a subclass of methyltransferase that act on metabolites to modulate signaling pathways, metabolize xenobiotics, or balance the available methyl pool. We screened four curated libraries totaling 27,574 unique compounds against the SMMTases nicotinamide N-methyltransferase (NNMT), phenylethanolamine N-methyltransferase (PNMT), histamine N-methyltransferase (HNMT), glycine N-methyltransferase (GNMT), catechol O-methyltransferase (COMT), and guanidinoacetate N-methyltransferase (GAMT). The data generated by this TCP can be leveraged for informed tool molecule development. For example, in the associated publication we identified a chemotype of HNMT-selective inhibitors. Additionally, we identified a putative SMMTase-selective inhibitor with potential as a tool molecule for studying broader methyltransferase biology.
(§5) High-through put screening assays were developed at the National Center for Advancing Translational Science (NCATS) for the enzymes NNMT, PNMT, HNMT, GNMT, COMT, and GAMT. Enzymatic activity was measured as a function of SAM cofactor conversion using the MTase Glo kit (Promega) for all enzymes. All assays were performed in 1536-well format with substrates and SAM concentrations at KM values. Enzyme concentration and assay timing were optimized for 10-20% SAM conversion. Initial screening of 27,574 compounds was done as single-point assays using the highest compound concentration (40 uM). […] These compounds were replated in 11-point dose response and assayed against NNMT, PNMT, HNMT, GNMT, COMT, GAMT, and a counter-assay. The IC50 and efficacy (maximal response) values were determined for each dose-response curve. These values are also accounted for in the area under the curve (AUC) values.
(§6) PROTOCOL TABLE (as described by Inglese J, Shamu CE and Guy RK. 2007)
(§7) SEQUENCE No. (e.g., 1, 2, 3, etc.); […] (e.g., Cells, Incubation, Reagent, etc.); VALUE; DESCRIPTION.
(§8) 1; Reagent; 2 uL; SMMTase Enzyme (2x) in reaction buffer, columns 1- 48.
(§9) 2; Reagent; 1 uL; SAM (4x) in reaction buffer, columns 1-48.
(§10) 3; Controls; 23 nL; DMSO in column 4; sinefungin in DMSO (0 uM - 40 uM) in 7-point 1:2 dilution series (n = 2) in column 2.
(§11) 4; Compounds; 23 nL; Columns 5-48.
(§12) 5; Reagent; 1 uL; Substrate (4x) in reaction buffer, columns 2-48.
(§13) 6; Time; 20-30 min; Incubation.
(§14) 7; Reagent; 1 uL; MTase-Glo reagent (5X), columns 1-48.
(§15) 8; Time; 30 min; Incubation.
(§16) 9; Reagent; 5 uL; MTase-Glo Detection reagent, columns 1-48.
(§17) 10; Time; 30 min; Incubation, luminescence evolution.
(§18) 11; Detection; Luminescence; ViewLux uHTS Microplate Imager (PerkinElmer).
(§19) NOTES (numbers refer to Sequence numbers above)
(§20) 1, 2, 5. White Medium Binding Greiner 1536-well plates (Cat #789175-F, Greiner Bio-One, Monroe, NC); Reaction buffer: 50 mM Tris, pH 8.0, 3 mM MgCl2, 1 mM EDTA, 50 mM NaCl, 1 mM DTT, and 0.1 mg/mL BSA. Evaporation was prevented by covering assay plates with metal lids containing holes to allow gas diffusion.
(§21) 1. Six SMMTase were profiled: HNMT, GNMT, PNMT, COMT, NNMT, GAMT
(§22) 5. The corresponding substrate was used for each enzyme: HNMT - 5.3 uM Histamine; GNMT - >500 uM Glycine; PNMT - 16.2 uM Norephinephrine; COMT - 13.7 uM Norephinephrine; NNMT - 3.8 uM Nicotinamide; GAMT - 2.5 uM Guanidinoacetate.6, 8, 10. Room temperature
(§23) 6. Final reaction conditions: 10 nM COMT, 5 uM SAM, 15 uM norepinephrine, 50 mM Tris, pH 8.0, 3 mM MgCl2, 1 mM EDTA, 50 mM NaCl, 1 mM DTT, and 0.1 mg/mL BSA; refer to tables 2 and S1 for specific timing.
8. […]

Assay [2] has as its target Glycine N-methyltransferase (Homo sapiens) (UniProt Q14749). The conditions noted are these: purified enzyme, MTase-Glo SAH luminescence; measured here: GNMT inhibition; at 40 µM; stronger effect = lower value.
Source text: as §1, §2, §3, §4, §5, §6, §7, §8, §9, §10, §11, §12, §13, §14, §15, §16, §17, §18, §19, §20, §21, §22, §23
8. […]

The target in assay [3] is Guanidinoacetate N-methyltransferase (Homo sapiens) (UniProt Q14353). The conditions noted are these: purified enzyme, MTase-Glo SAH luminescence; measured here: GAMT inhibition; at 40 µM; stronger effect = lower value.
Source text: as §1, §2, §3, §4, §5, §6, §7, §8, §9, §10, §11, §12, §13, §14, §15, §16, §17, §18, §19, §20, §21, §22, §23
8. […]

Assay [4] has as its target Histamine N-methyltransferase (Homo sapiens) (UniProt P50135). The conditions noted are these: purified enzyme, MTase-Glo SAH luminescence; measured here: HNMT inhibition; at 40 µM; stronger effect = lower value.
Source text: as §1, §2, §3, §4, §5, §6, §7, §8, §9, §10, §11, §12, §13, §14, §15, §16, §17, §18, §19, §20, §21, §22, §23
8. […]

Assay [5] has as its target Nicotinamide N-methyltransferase (Homo sapiens) (UniProt P40261). The conditions noted are these: purified enzyme, MTase-Glo SAH luminescence; measured here: NNMT inhibition; at 40 µM; stronger effect = lower value.
Source text: as §1, §2, §3, §4, §5, §6, §7, §8, §9, §10, §11, §12, §13, §14, §15, §16, §17, §18, §19, §20, §21, §22, §23
8. […]

The target of assay [6] is Phenylethanolamine N-methyltransferase (Homo sapiens) (UniProt P11086). The conditions noted are these: purified enzyme, MTase-Glo SAH luminescence; measured here: PNMT inhibition; at 40 µM; stronger effect = lower value.
Phenylethanolamine N-methyltransferase (Homo sapiens), sequence (P11086 whole entry, looked up): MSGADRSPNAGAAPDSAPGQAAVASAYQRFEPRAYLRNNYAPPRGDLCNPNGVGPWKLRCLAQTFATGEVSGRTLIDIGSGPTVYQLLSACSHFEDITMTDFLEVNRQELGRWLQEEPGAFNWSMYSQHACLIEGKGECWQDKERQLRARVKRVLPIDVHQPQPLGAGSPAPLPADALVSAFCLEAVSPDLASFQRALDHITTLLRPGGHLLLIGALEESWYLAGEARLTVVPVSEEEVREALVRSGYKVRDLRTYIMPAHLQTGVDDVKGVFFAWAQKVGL
Source text: as §1, §2, §3, §4, §5, §6, §7, §8, §9, §10, §11, §12, §13, §14, §15, §16, §17, §18, §19, §20, §21, §22, §23
8. […]
% is set by controls: 0 for no effect and ±100 for the full control effect.

Catechol O-methyltransferase (Homo sapiens), sequence (P21964 whole entry, looked up): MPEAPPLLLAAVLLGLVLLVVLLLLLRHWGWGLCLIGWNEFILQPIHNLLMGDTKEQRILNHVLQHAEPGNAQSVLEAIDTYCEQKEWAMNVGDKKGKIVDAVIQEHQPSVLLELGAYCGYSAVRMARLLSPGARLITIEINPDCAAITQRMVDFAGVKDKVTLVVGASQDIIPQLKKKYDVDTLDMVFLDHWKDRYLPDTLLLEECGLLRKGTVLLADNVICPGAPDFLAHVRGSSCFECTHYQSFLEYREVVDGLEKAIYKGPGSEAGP
Glycine N-methyltransferase (Homo sapiens), sequence (Q14749 whole entry, looked up): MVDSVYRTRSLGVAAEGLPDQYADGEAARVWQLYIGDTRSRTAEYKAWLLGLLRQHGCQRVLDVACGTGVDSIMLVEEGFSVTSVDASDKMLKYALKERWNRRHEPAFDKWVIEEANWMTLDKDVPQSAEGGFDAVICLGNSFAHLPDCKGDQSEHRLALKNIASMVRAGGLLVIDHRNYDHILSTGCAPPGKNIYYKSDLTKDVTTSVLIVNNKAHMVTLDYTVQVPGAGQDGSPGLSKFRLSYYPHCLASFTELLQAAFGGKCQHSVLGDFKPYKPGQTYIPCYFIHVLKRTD
Histamine N-methyltransferase (Homo sapiens), sequence (P50135 whole entry, looked up): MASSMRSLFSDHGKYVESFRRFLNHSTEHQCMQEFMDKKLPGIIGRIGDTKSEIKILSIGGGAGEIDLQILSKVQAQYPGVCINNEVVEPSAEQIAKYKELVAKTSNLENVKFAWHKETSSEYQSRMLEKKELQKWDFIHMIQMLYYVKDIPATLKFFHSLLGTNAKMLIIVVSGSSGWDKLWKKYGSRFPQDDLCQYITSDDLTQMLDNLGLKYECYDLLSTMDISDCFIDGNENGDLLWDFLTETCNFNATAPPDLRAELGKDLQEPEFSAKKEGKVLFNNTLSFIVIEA
Nicotinamide N-methyltransferase (Homo sapiens), sequence (P40261 whole entry, looked up): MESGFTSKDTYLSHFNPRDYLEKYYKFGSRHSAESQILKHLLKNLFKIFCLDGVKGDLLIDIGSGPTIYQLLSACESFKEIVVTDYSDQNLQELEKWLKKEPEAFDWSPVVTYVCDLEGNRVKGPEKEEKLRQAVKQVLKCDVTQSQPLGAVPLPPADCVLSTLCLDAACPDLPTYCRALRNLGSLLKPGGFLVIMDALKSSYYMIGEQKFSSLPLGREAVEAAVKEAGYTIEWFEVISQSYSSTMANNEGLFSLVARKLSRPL

For the compound `COc1cccc(-c2ccc(C(=O)NCCN[S+](=O)([O-])c3cccs3)cc2)c1`, the activity change, negative = inhibition in assay [1] is 1.95% (inactive); in assay [2], -8.51%; in assay [3] it was -1.67%; in assay [4], -4.59%; in assay [5], -5.98%; in assay [6], -13%.

For `O=C(CCc1nnc2n(Cc3ccc(Cl)cc3)c(=O)c3ccccc3n12)N1CCN(c2ccccc2F)CC1`, the activity change, negative = inhibition in assay [1] was -4.23% (inactive); in assay [2] it was -7.84%; in assay [3], 3.64%; in assay [4], -1.5%; in assay [5], -3.97%; in assay [6], -4.97%.

As for `CC[C@@H](c1ccc(F)c(F)c1)n1c(C(=O)OC)c(-c2ccno2)[nH]c1=S`, the activity change, negative = inhibition was 6.91% (inactive) in assay [1]; 1.62% in assay [2]; 4.04% in assay [3]; 10.6% in assay [4]; -18.4% in assay [5]; -1.86% in assay [6].

On to `CC(C)Cn1c(=O)c2ccccc2n2c(=O)n(Cc3ccccc3)nc12`, for which the activity change, negative = inhibition in assay [1] was 2.82% (inactive); in assay [2], -1.72%; in assay [3], 0%; in assay [4] it was 6.83%; in assay [5], -9.64%; in assay [6] it was 0.863%.

Regarding `COc1cccc(C(=O)N(CC(C)C)CC2CN(C(=O)Nc3ccccc3)CCO2)c1` (stereo not drawn), the activity change, negative = inhibition is -3.51% (inactive) in assay [1]; -5.73% in assay [2]; -3.93% in assay [3]; -3.02% in assay [4]; -7.14% in assay [5]; 0.149% in assay [6].

For the compound `CC(F)(F)CN1CCOc2c(nn(-c3ccccc3Cl)c2-c2ccc(Cl)cc2)C1=O`, the activity change, negative = inhibition was -4.89% (active) in assay [1]; -72.3% in assay [2]; -2.43% in assay [3]; -6.67% in assay [4]; -49.1% in assay [5]; -14.4% in assay [6].

As to `Cc1cn(CCN2CCN(c3ccccc3-c3cc(C#N)cc(C(=O)NCCCN4CCCC4)c3)CC2)c2ccccc12`, the activity change, negative = inhibition in assay [1] was -11% (active) and 25.9% (active); in assay [2] it was 0.523% and -14.2%; in assay [3] it was 12%; in assay [4], -86.5% and -77.8%; in assay [5] it was -17.4% and 7.48%; in assay [6], -1.62% and 35.5%.

Take `CNC(=O)[C@@H]1CN(C(=O)c2ccc(OC)cc2C)C[C@H]1COC`: the activity change, negative = inhibition in assay [1] is -1.84% (inactive); in assay [2], -2.55%; in assay [3], -4.79%; in assay [4], -1.32%; in assay [5], -3.85%; in assay [6], -0.512%.

In the case of `CN(C)CCN(C)[C@H]1[C@@H]2OC[C@@H](O2)[C@@H](NCc2ccc(N(C)C)cc2)[C@@H]1O`, the activity change, negative = inhibition is 2.76% (inactive) in assay [1]; 0.488% in assay [2]; 1.19% in assay [3]; 0.035% in assay [4]; -5% in assay [5]; 0.902% in assay [6].

In the case of `CCC1CCCCN1C(=O)Cn1c(=O)oc2cc(S(=O)(=O)N3CCCC3)ccc21` (stereo not drawn), the activity change, negative = inhibition in assay [1] was 1.3% (inactive); in assay [2], -2.17%; in assay [3], 1.65%; in assay [4], -2.01%; in assay [5], 0.211%; in assay [6] it was -0.075%.

Take `COc1ccccc1NC(=O)CSc1nnc2[nH]c(=O)c(C(C)(C)C)nn12`: the activity change, negative = inhibition in assay [1] is 9.13% (inactive); in assay [2] it was 7.62%; in assay [3], 0%; in assay [4], 5.75%; in assay [5] it was -0.804%; in assay [6] it was -8.39%.

Take `Cc1cc(C)c(S(=O)(=O)NCCc2nc(-c3ccc(Cl)cc3)n[nH]2)cc1C`: the activity change, negative = inhibition was -7.11% (inactive) in assay [1]; 0.532% in assay [2]; 3.01% in assay [3]; -1.1% in assay [4]; -4.42% in assay [5]; -1.52% in assay [6].

As to `CCCS(=O)(=O)NCC1Cn2cccc2C(=O)N1CCOC` (stereo not drawn), the activity change, negative = inhibition in assay [1] is 2.41% (inactive); in assay [2], 0.792%; in assay [3], -0.491%; in assay [4], 0.026%; in assay [5], -3.41%; in assay [6] it was 0.672%.
